# Sampled rows, rich in hits. Any-hit rate of the full collection: about 2.6%.
# A-T KAP1 phos: potential ataxia-telangiectasia treatment. Potency, µM (series often up to 57.5 µM), actives largely listed as activators. F2112 A-T fibroblasts, KAP-1 phosphorylation AlphaLISA; neocarzinostatin DNA damage 30 min before lysis. AID 485349. 0.19% of 320,000 active; further: nearly all actives have a fitted effect of over 45% in size
#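 ATM-like activity read as KAP-1 phosphorylation via AlphaLISA donor/acceptor antibody pairs after lysis and 6 hr at 25C. Cells were ATM-null patient fibroblasts (F2112, hTERT), dosed 60 min, then exposed to the DSB inducer NCS for 30 min.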
# Nrf2 ARE act: activators of Nrf2 (ARE) signaling. AID 624171. AREc32 ARE-luciferase reporter (MCF7-derived line), luminescence, 24 h. Potency, µM (doses to about 46.1 µM), hits mostly activators. 0.31% of 410,000 active; further: nearly all actives have a fitted effect of over 65% in size
#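 Reporter line AREc32 (ARE-Fluc), seeded overnight in OPTI-MEM with 5% FBS; compound pin-transferred, 24 hr at 37 deg C, 5% CO2; luminescent read-out.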
# A549 tox-1: counter-screen for Nrf2 inhibitors: cytotoxicity in A549 cells; AID 504648; Potency, µM (series often up to 46 µM), hits mostly inhibitors; A549 ARE-Fluc cells, CellTiter-Fluor viability, 18-24 h; 0.16% of 390,000 active
#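 A549 ARE-Fluc cells in 5% FBS OPTI-MEM, 5000 cells/well, rested 2 h then exposed to compounds in concentration-response for 18-24 h at 37 °C. Viability by CellTiter-Fluor fluorescence (Ex 405/Em 525) after 30 min; luciferase luminescence (BugLite, 15 min, RT) read afterwards.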
# TCR act: activates T cell receptor signaling. primary human leukocytes, anti-CD3, IL-2 HTRF, 48 h. Potency, µM (titrated, usually from 9.22 µM), usual class: activators. 330,000 tested, under 10 active. AID 504894
#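 Primary human leukocytes incubated 48 hr with anti-CD3 beads plus compound, without co-stimulation. Secreted IL-2 measured by HTRF (europium cryptate/d2 anti-IL-2 pair, 320 nm excitation, 665 nm emission).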
# Nrf2 block: blocks Nrf2 signaling | 2.1% of 360,000 active | A549 ARE-Fluc reporter, luciferase luminescence, 18-24 h | AID 504444 | Potency, µM (highest dose often 46 µM), actives largely listed as inhibitors; further: nearly all actives have a fitted effect of over 60% in size
#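 Reporter: ARE-Fluc in A549. Exposure: 18-24 h, 37 °C, 5% CO2, 5% FBS OPTI-MEM. Readouts: fluorescent cytotoxicity (CellTiter-Fluor), then luminescent Nrf2 signal after BugLite.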
# CCT chaperon mod: modulators of cytosolic chaperonin (CCT/TRiC) activity. purified chaperonin ATPase assay, HTRF ADP detection, 30 min. activity change, % (test concentration not listed), hits read low. 0.3% of 360,000 active. AID 651819; in the data active means activity change below about -30%
#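 TRiC (40 or 20 nM final, by batch activity) in 30 mM Tris pH 7.4, 100 mM KCl, 5 mM MgCl2, 1 mM DTT was treated with compound at 76 uM single dose, then 10 uM ATP, 30 min at 37 °C. ADP was read by HTRF Transcreener.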
# FLuc enzyme inh: counter-screen for Nrf2 inhibitors: firefly luciferase enzyme inhibition; shares compounds with Nrf2 block; 4% of 1,400 active; AID 720522; Potency, µM (series often up to 57.5 µM), hits mostly inhibitors; purified firefly luciferase, luminescence inhibition; further: nearly all actives have a fitted effect of over 65% in size
# Target sequence (P08659 whole entry, looked up): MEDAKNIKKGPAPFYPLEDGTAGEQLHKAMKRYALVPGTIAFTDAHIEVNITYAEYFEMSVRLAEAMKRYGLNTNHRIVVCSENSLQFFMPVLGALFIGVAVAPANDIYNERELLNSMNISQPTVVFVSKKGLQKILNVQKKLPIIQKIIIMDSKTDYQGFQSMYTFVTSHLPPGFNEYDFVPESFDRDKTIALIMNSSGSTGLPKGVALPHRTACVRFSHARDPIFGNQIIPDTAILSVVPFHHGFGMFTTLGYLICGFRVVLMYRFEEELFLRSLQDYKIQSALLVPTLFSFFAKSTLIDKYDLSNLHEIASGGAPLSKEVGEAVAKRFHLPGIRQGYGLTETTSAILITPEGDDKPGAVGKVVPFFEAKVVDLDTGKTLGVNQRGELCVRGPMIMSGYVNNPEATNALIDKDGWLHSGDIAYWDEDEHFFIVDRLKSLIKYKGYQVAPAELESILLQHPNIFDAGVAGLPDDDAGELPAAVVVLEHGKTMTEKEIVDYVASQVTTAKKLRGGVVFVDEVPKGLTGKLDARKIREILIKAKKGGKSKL
# A549 tox-2: toxic to A549 ARE-Fluc cells in Nrf2 counterscreen; Potency, µM (titrated, usually from 46.1 µM), usual class: inhibitors; shares compounds with Nrf2 block; A549 ARE-Fluc cells, cytotoxicity counterscreen; 2% of 1,400 active; AID 720523;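 further: cells exposed to compounds for 18 to 24 hours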
# ARE-Fluc inh: Nrf2 inhibition confirmed, A549 ARE-luciferase. A549 ARE-firefly luciferase reporter, luminescence. AID 720524. shares compounds with Nrf2 block. 74% of 1,400 active. Potency, µM (highest dose often 46.1 µM), most hits filed as inhibitors; further: nearly all actives have a fitted effect of over 65% in size
# A number is an active result; – = inactive; ? = inconclusive; · = no result given; ! = not confirmed by another sample; [ ] = another dose, or the depositor's remark. Unless noted, the call rests on the fitted dose curve; in most records, active means well fitted curve in the direction sought with a large enough effect; inconclusive means small, poorly fitted or top-dose-only effect, or another doubt; inactive means no such curve, though single readings can be large; an effect the other way counts as inactive or inconclusive.
SMILES,A-T KAP1 phos,Nrf2 ARE act,A549 tox-1,TCR act,Nrf2 block,CCT chaperon mod,FLuc enzyme inh,A549 tox-2,ARE-Fluc inh
COC(=O)N[C@H](c1ccccc1)[C@@]1(C)C[C@@H]1[C@@H](C)C(=O)Nc1ccc2ccccc2c1,·,–,?,–,18µM!,–,·,·,·
CC(=NNC(=S)N1CCC1)c1ccccn1,·,?,?,–,0.13µM,–,–,?,0.651µM
COCCNC(=O)Cn1nc(Cc2ccncc2)c2ccccc2c1=O,–,–,–,–,–,–,·,·,·
Cc1c(P(=S)(c2ccccc2)c2ccccc2)c2ccccc2n1C(=O)Cc1ccccc1,·,·,–,·,–,·,·,·,·
Cc1ccc(Cl)cc1N1CCN(C(=S)NCCc2ccccc2)CC1,–,–,–,·,–,–,·,·,·
O=C(Nc1nc(-c2ccc(S(=O)(=O)N3CCCCCC3)cc2)cs1)c1ccccc1,·,–,·,–,2.9µM,–,–,–,4.1µM
COc1ccc(Nc2c(-c3ccc(C)o3)nc3ccc(Cl)cn23)cc1,·,–,–,·,–[9.27 µM],·,·,·,·
CC1=C(C(N)=O)C(c2ccc(C(C)C)cc2)n2nc(SCc3ccccc3)nc2N1 (stereo not given),·,–,–,·,–[9.27 µM],·,·,·,·
COc1ccccc1NC(=O)N1CCN(c2ccc3nnc(-c4ccc(F)cc4)n3n2)CC1,–,–,–,–,9.2µM,–,·,·,·
CCc1ccc(C2=C(C)C(N3CCC(C(=O)NCCc4ccco4)CC3)=NS2(=O)=O)cc1,·,–,–,·,?,·,·,·,·
O=C(c1ccccc1)N1CCC(c2nc(-c3ccc(S(=O)(=O)NCC4CCCO4)cc3)no2)CC1 (stereo not given),–,–,–,–,3.7µM,–,–,–,5.8µM
CC(=NNc1nc2ccccc2o1)c1ncccn1,·,?,–,–,3.3µM,–,19µM,?,·
CC12C=CC(=O)C=C1CCC1C2C(O)CC2(C)C1CCC2(O)C(=O)CO (stereo not given),·,–,–,–,0.058µM,–,–,–,0.103µM
CCN(CC)S(=O)(=O)c1ccc(N2CCOCC2)c(NS(=O)(=O)c2cc(C(C)(C)C)ccc2C)c1,–,–,–,–,–,–,·,·,·
CC(=O)N(C)c1ccc(OCC(O)Cn2c(C)nc3ccccc32)cc1 (stereo not given),–,–,–,–,9.2µM,–,–,–,?
CC[N+](CC)(CC)c1ccc(/C=C/c2ccc3ccccc3n2)cc1,·,·,·,·,·,·,24µM,9.2µM,2.1µM
CSC1SCC2C(=O)N(C)C(C(C)C)C(=O)OCC(NC(=O)c3cnc4ccccc4n3)C(=O)NC(C)C(=O)N(C)C1C(=O)N(C)C(C(C)C)C(=O)OCC(NC(=O)c1cnc3ccccc3n1)C(=O)NC(C)C(=O)N2C (stereo not given),·,–,?,–,0.0065µM,–,?,10µM,6.5µM
Cc1ncsc1CCOC(=O)c1ccc(N2CCOCC2)c([N+](=O)[O-])c1,–,–,–,–,–,–,·,·,·
Cc1ccc(-c2csc3nc(-c4ccncc4)[nH]c(=O)c23)cc1,–,–,–,–,?,–,–,–,1.8µM
CCOC(=O)C1CCN(C(=O)Cn2c(=O)oc3cc(S(=O)(=O)N4CCC(C)CC4)ccc32)CC1,·,–,–,·,–,·,·,·,·
Cc1nc2sc(C#N)c(N)c2c2c1CCCC2,–,–,–,–,–,–,·,·,·
Cc1c(P(=S)(c2ccccc2)c2ccccc2)c2ccccc2n1C(=O)NCc1ccccc1,·,·,–,·,–,·,·,·,·
